Assay outcomes deposited in PubChem BioAssay by National Center for Advancing Translational Sciences (NCATS).
In the library only some 2.4% were active in any assay of this set; here they are far more common.
Pol eta inh: qHTS for Inhibitors of Polymerase Eta | recombinant Pol eta, fluorescent DNA replication assay | Potency, µM (series often up to 114 µM), most hits filed as inhibitors | actives 1.2% (n = 390,000) | AID 588591, 2011
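Pol eta (10 nM) was preincubated with compounds for 15 min at room temperature, after which fluorescent replication substrate (50 nM final) was added to start the reaction. Fluorescence was read kinetically at 0 and 10 min.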
FEN1 inhibitor: qHTS Assay for the Inhibitors of Human Flap endonuclease 1 (FEN1). P39748. actives 0.35% (n = 390,000). Potency, µM (doses to about 114 µM), most hits filed as inhibitors. Recombinant FEN1 flap cleavage, fluorescence, 15 min; also: nearly all actives have a fitted effect of over 65% in size
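Steps: FEN1 (10 nM) dispensed; compound added by pin tool; 15 min at room temperature; substrate added to 50 nM final; reads at 0 min and 15 min; data normalized and fitted (four-parameter Hill).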
POLI inh: qHTS for Inhibitors of Polymerase Iota. Pol iota fluorescent replication assay, 10 min. AID 588590, 2011. Potency, µM (highest dose often 115 µM), usual class: inhibitors. actives 1% (n = 390,000). DNA polymerase iota (Homo sapiens), Q9UNA4
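Pol iota at 10 nM preincubated 15 min with compounds at room temperature; reaction started with fluorescent substrate, 50 nM final. Fluorescence read kinetically at 0 and 10 min; buffer-only wells as negative control.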
Pol beta inh: qHTS Assay for Inhibitors of DNA Polymerase Beta; Pol beta primer extension/strand displacement, fluorescence kinetic; actives 1.3% (n = 340,000); Potency, µM (doses to about 114 µM), most hits filed as inhibitors; P06746; AID 485314, 2010
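Pol beta (10 nM) was preincubated with compound for 15 min at room temperature. The reaction was then started with 50 nM substrate and read immediately and after a further 10 min at room temperature.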
Pol kappa inh: qHTS for Inhibitors of Polymerase Kappa | AID 588579, 2011 | Potency, µM (doses to about 107 µM), hits mostly inhibitors | actives 0.53% (n = 400,000) | purified Pol kappa, fluorescent DNA synthesis assay, 10 min
Target sequence (Q9UBT6 whole entry, looked up): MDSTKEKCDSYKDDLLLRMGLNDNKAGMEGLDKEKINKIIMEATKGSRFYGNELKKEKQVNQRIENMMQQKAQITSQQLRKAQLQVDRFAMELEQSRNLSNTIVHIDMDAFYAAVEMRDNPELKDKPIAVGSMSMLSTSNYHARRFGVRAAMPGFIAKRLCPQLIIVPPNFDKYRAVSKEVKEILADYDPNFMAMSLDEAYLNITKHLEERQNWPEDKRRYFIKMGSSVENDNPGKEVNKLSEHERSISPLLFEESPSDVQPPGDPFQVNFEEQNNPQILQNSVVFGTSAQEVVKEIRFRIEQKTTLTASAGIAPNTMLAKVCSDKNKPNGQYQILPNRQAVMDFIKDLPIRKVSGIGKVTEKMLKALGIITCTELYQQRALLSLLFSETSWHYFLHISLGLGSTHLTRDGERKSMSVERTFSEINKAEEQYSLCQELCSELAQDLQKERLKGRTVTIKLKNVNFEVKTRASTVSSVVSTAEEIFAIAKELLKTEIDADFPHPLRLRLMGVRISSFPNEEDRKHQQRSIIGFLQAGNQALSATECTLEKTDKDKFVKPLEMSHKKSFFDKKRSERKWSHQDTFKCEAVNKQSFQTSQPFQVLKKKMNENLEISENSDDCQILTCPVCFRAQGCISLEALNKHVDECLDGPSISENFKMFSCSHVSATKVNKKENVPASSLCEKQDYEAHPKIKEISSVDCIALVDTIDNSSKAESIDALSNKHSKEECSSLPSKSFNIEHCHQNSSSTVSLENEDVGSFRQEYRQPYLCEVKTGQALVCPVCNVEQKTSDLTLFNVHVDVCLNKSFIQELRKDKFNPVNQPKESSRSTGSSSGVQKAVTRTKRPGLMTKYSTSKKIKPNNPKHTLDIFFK
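Kinetic fluorescence screen: compound preincubated 15 min RT with 10 nM enzyme; 50 nM substrate (final) initiates; reads at 0/10 min.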
WRN helicase inh: qHTS for Inhibitors of WRN Helicase | Bifunctional 3'-5' exonuclease/ATP-dependent helicase WRN (Homo sapiens), Q14191 | WRN helicase unwinding, fluorescent forked duplex, kinetic | Potency, µM (highest dose often 114 µM), hits mostly inhibitors | actives 0.46% (n = 360,000) | AID 651768, 2012; also: nearly all actives have a fitted effect of over 55% in size
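WRN at 20 nM final was preincubated with compound for 15 min at room temperature; reaction started with 100 nM forked duplex oligonucleotide carrying fluorophore and quencher plus 2 mM ATP (final). Unwinding followed kinetically by red fluorescence (ex 525/em 598 nm).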
Large screens that a line does not name were inactive; ! = not active in a repeat. Calls follow the shape of the dose curve; as a rule, active = well fitted curve in the direction sought with a large enough effect; inconclusive = small, poorly fitted or top-dose-only effect, or another doubt; inactive = no such curve, though single readings can be large; an effect the other way counts as inactive or inconclusive.

COc1ccc(S(=O)(=O)N(Cc2nc(-c3ccccc3)no2)C2CCCCC2)cc1	none (no result: WRN helicase inh)
COc1ccccc1N1CCN(S(=O)(=O)c2ccc(-c3ccc(=O)[nH]n3)o2)CC1	POLI inh inconclusive
COc1ccccc1C(=O)N=Nc1c(O)[nH]c2ccc([N+](=O)[O-])cc12	Pol kappa inh inconclusive
CC(Oc1ccc(F)cc1)C(=O)Nc1cccc(-c2nn[nH]n2)c1 (centres undefined)	Pol eta inh 45µM, POLI inh 45µM
Cc1ccc(S(=O)(=O)Nc2nc3ccccc3nc2Nc2cccc(S(=O)(=O)N3CCCC3)c2)cc1	POLI inh 7.1µM, Pol kappa inh inconclusive, WRN helicase inh inconclusive
COc1ccc(-c2ccc(/C=C3/C(=N)N4C=CSC4=NC3=O)o2)c([N+](=O)[O-])c1	Pol eta inh 20µM, POLI inh inconclusive, Pol beta inh 35µM, WRN helicase inh inconclusive
CC(C)c1nc(SCC(=O)N2CCCC2)c2ccccc2n1	none
O=C1C=C(O)c2cccc(O)c2C1=O	Pol eta inh 35µM, FEN1 inhibitor inconclusive, POLI inh inconclusive, Pol beta inh 20µM, Pol kappa inh inconclusive
Cc1nn(-c2ccccc2)c(Cl)c1C(=O)NCc1cccs1	Pol eta inh inconclusive, POLI inh inconclusive, Pol beta inh 13µM
Cc1ccc(S(=O)(=O)NCCCCCC(=O)NC(C)(C)CO)cc1	none
N#CC1=C2SCN(C3CCCCC3)CN2C(=O)CC1c1ccc(F)cc1 (centres undefined)	POLI inh 25µM (no result: WRN helicase inh)
COCCNc1oc(/C=C/c2ccc(F)cc2)nc1C#N	none (no result: Pol eta inh, WRN helicase inh)
CC(C)c1ccc(NC(=O)C2C3C=CC(CC3)C2C(=O)O)cc1 (centres undefined)	none (no result: Pol beta inh)
CCCCCCc1c(C)c2ccc(OCC(=O)N3CCC[C@H]3C(=O)O)c(C)c2oc1=O	Pol eta inh 79µM, POLI inh 89µM
CC(=O)Oc1cc2cccc(OC(C)=O)c(=O)c2c(OC(C)=O)c1OC(C)=O	Pol eta inh 10µM, FEN1 inhibitor 1.1µM, POLI inh 1µM, Pol beta inh 0.18µM, Pol kappa inh 1µM, WRN helicase inh 8.9µM
COc1ccc2[nH]c(-c3ccc(F)cc3F)cc(=O)c2c1	none (no result: Pol eta inh, FEN1 inhibitor, POLI inh, Pol beta inh, WRN helicase inh)
COC1(NC(=O)c2ccccc2)C(C)=CC(=O)C=C1C	none
CCC(c1nnnn1-c1c(C)cccc1C)N1CCN(c2ccc(C(F)(F)F)cc2[N+](=O)[O-])CC1 (centres undefined)	none (no result: Pol eta inh, FEN1 inhibitor, POLI inh, Pol beta inh, Pol kappa inh)
CCn1c(Cl)c(C=O)s/c1=N\S(=O)(=O)c1ccccc1	POLI inh inconclusive, Pol beta inh inconclusive, WRN helicase inh 40µM
c1ccc(-c2ccccc2OCCOCCN2CCOCC2)cc1	Pol beta inh 50µM
CCCN1Cc2cccc(C(N)=O)c2C1=O	none
COc1ccc(C=NNc2ccc(S(=O)(=O)Nc3ccccc3C(=O)O)cc2[N+](=O)[O-])c(OC)c1	Pol eta inh 50µM, FEN1 inhibitor 22µM, POLI inh inconclusive, Pol kappa inh inconclusive, WRN helicase inh inconclusive (no result: Pol beta inh)
O=C(N/N=C/c1ccncc1)c1cccs1	none
C#CCOCCOCCOCCNc1nc(N2CCN(C(=O)CCCCCCCCCCNC(=O)[C@H](CCCCN)n3cc(C)nn3)CC2)nc(N2CCN(C(=O)CCCCCCCCCCNC(=O)[C@H](CCCN=C(N)N)n3cc(C[C@@H](C)CC)nn3)CC2)n1	Pol eta inh inconclusive, FEN1 inhibitor 22.4µM, POLI inh inconclusive, Pol kappa inh inconclusive, WRN helicase inh 44.7µM (no result: Pol beta inh)
O=C(COc1cccc([N+](=O)[O-])c1)N/N=C/c1ccco1	Pol eta inh inconclusive, POLI inh 28µM
Cn1cnc([N+](=O)[O-])c1NC(C)(C)C	none
Cc1ccc2cc(N)ccc2n1	Pol beta inh inconclusive
COc1ccc(Br)cc1CNc1ccc(O)cc1	POLI inh 2.8µM
Cc1cc(/C=C(\C#N)c2nc3ccccc3[nH]2)c(C)n1C	Pol eta inh inconclusive, POLI inh inconclusive, Pol beta inh 40µM
c1ccc(Oc2nc(N3CCOCC3)nc(N3CCOCC3)n2)cc1	Pol beta inh 89µM
Cc1cccn2c(=O)c3cc(C(=O)NCCC4=CCCCC4)n(C)c3nc12	none
CCN(CC)c1ccc(NC(=O)COc2ccc(-n3cnnn3)cc2)cc1	none (no result: Pol beta inh)
N#Cc1c(NC(=S)NC(=O)Cc2cccs2)sc2c1CCCCC2	Pol beta inh 45µM, Pol kappa inh inconclusive
Cc1ccc(S(=O)(=O)Nc2ccc3c(c2)CCCN3C(=O)c2cccs2)cc1C	none (no result: WRN helicase inh)
O=C(COc1ccc2c(-c3ccccc3)cc(=O)oc2c1)N[C@H](Cc1c[nH]c2ccccc12)C(=O)O	Pol eta inh inconclusive
Cc1cc(C)cc(NS(=O)(=O)c2ccc3[nH]cc(C(=O)N4CCCC4)c(=O)c3c2)c1	none (no result: WRN helicase inh)
C=C1C(=O)OC2C1CCC(C)=C1C(=O)C3OC3(C)C12 (centres undefined)	Pol eta inh 89µM, POLI inh inconclusive (no result: Pol beta inh)
COc1cccc(/C=C/C(=O)OCC(=O)NCCNC(=O)COC(=O)/C=C/c2cccc(OC)c2)c1	none (no result: Pol beta inh)
CCS(=O)(=O)N1CCC(NC(=O)C(Cc2cc(OC)ccc2OC)NC(C)=O)CC1 (centres undefined)	none
Cc1ccc(C(=O)N2C3C=CC(C3)C2(C(F)(F)F)C(F)(F)F)cc1 (centres undefined)	none
C/C(=N/NC(=O)CNC(=O)/C=C/c1ccco1)c1ccc(Cl)cc1	Pol beta inh 22µM
O=C(N/N=C/c1ccco1)C1CC1c1ccccc1 (centres undefined)	Pol eta inh inconclusive, POLI inh 32µM, Pol beta inh 16µM, Pol kappa inh inconclusive
CC1=NNC(=O)C1Oc1ccccc1 (centres undefined)	POLI inh 25.1µM
O=C1CSC(=S)N1/N=C/c1ccc2c(c1)OCCO2	POLI inh inconclusive
CCOC(=O)C(C)N1C(=O)S/C(=C/c2cc(C)n(-c3ccccn3)c2C)C1=O (centres undefined)	Pol kappa inh 89µM
CCCCOC(=O)NC1(C)CCS(=O)(=O)C1 (centres undefined)	none
CN(CC(=O)Nc1ccc(Cl)c(C(F)(F)F)c1)C(=O)c1cccs1	none (no result: Pol beta inh)
O=C(O)c1cccc(S(=O)(=O)Nc2cccc(S(=O)(=O)N3CCCCCC3)c2)c1	POLI inh 89µM
O=C(Nc1nccs1)c1ccc(Br)o1	none
